We go through 18 molecules from PubChem BioAssay (EPA / NIEHS).

Active and inactive are the calls of the source. How the source made its calls: active means hit-call score of the fitted dose curve at least 0.9, where 1 is the maximum; inactive means score below 0.9.

Read-out in experiment [1]: Macrophage colony-stimulating factor (MCSF), CSF1 (gene 1435)
Description: BSK_hDFCGF_MCSF: BioMAP Diversity Plus: hDFCGF Assay for Macrophage colony-stimulating factor (MCSF) Biomarker Activity (AID 2283060). The following applies: primary human foreskin fibroblasts; actives raise or lower the signal. The gist of the method: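 M-CSF levels read by ELISA at 24 h post-dosing in human skin fibroblasts. Parallel cultures stained with SRB assessed cytotoxicity at the same time point; response fitted in both directions against the DMSO baseline.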

Experiment [2] in a line: BSK_hDFCGF_SRB: Viability Assessment in the BioMAP Diversity Plus: hDFCGF Assay (AID 2283061).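 Further: cells exposed to compound for 24 h before the read.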 As to conditions: primary human foreskin fibroblasts. In a few lines:
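Viability was read as total protein: after 10% TCA fixation, wells were stained with 0.1% sulforhodamine B and read at 560 nm. Primary human foreskin fibroblasts were dosed for 24 h, with bidirectional fitting versus DMSO.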

Read-out in experiment [3]: TIMP metallopeptidase inhibitor 1 (TIMP1), TIMP1 (gene 7076)
Description: BSK_hDFCGF_TIMP1: BioMAP Diversity Plus: hDFCGF Assay for TIMP metallopeptidase inhibitor 1 (TIMP1) Biomarker Activity (AID 2283062). As to conditions: primary human foreskin fibroblasts; actives raise or lower the signal. In a few lines:
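TIMP-1 measured by ELISA 24 h after chemical dosing of primary human skin fibroblasts, with gain or loss fitted relative to DMSO. Parallel SRB staining (560 nm) monitored overt cytotoxicity.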

Read-out in experiment [4]: Monokine induced gamma interferon (MIG), CXCL9 (gene 4283)
The experiment in a line: BSK_hDFCGF_MIG: BioMAP Diversity Plus: hDFCGF Assay for Monokine induced gamma interferon (MIG) Biomarker Activity (AID 2283063). As to conditions: primary human foreskin fibroblasts; actives raise or lower the signal. The gist of the method: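 Human primary foreskin fibroblasts in the hDFCGF system, exposed to test chemical for 24 h; MIG measured by ELISA. Bidirectional curve fitting against DMSO negative control as activity baseline.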

Read-out in experiment [5]: Matrix Metallopeptidase 1 (MMP1), MMP1 (gene 4312)
Description: BSK_hDFCGF_MMP1: BioMAP Diversity Plus: hDFCGF Assay for Matrix Metallopeptidase 1 (MMP1) Biomarker Activity (AID 2283064). As to conditions: primary human foreskin fibroblasts; actives raise or lower the signal. In a few lines: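 Primary human foreskin fibroblasts exposed to chemicals for 24 h; MMP1 measured by ELISA. Cytotoxicity tracked by SRB staining in parallel cultures; bidirectional fit relative to DMSO.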

Read-out in experiment [6]: Vascular cell adhesion molecule 1 (VCAM1), VCAM1 (gene 7412)
Description: BSK_hDFCGF_VCAM1: BioMAP Diversity Plus: hDFCGF Assay for Vascular cell adhesion molecule 1 (VCAM1) Biomarker Activity (AID 2283065).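 On AC50: VCAM-1 protein level quantified by ELISA after 24 h chemical exposure.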 The following applies: primary human foreskin fibroblasts; actives raise or lower the signal. The gist of the method:
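ELISA readout of VCAM-1 on human dermal fibroblast primary cultures, 24 h after chemical exposure. Gain or loss of signal fitted in both directions against DMSO baseline.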

Read-out in experiment [7]: Plasminogen activator inhibitor-1 (PAI1), SERPINE1 (gene 5054)
The experiment in a line: BSK_hDFCGF_PAI1: BioMAP Diversity Plus: hDFCGF Assay for Plasminogen activator inhibitor-1 (PAI1) Biomarker Activity (AID 2283066). The following applies: primary human foreskin fibroblasts; actives raise or lower the signal. The gist of the method: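 PAI-1 levels, determined by ELISA, served as the endpoint in human foreskin fibroblast cultures exposed to compound for 24 h, with DMSO as baseline.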

Read-out in experiment [8]: Intercellular Adhesion Molecule 1 (ICAM1), ICAM1 (gene 3383)
The experiment in a line: BSK_KF3CT_ICAM1: BioMAP Diversity Plus: KF3CT Assay for Intercellular Adhesion Molecule 1 (ICAM1) Biomarker Activity (AID 2283067). As to conditions: primary human keratinocytes with fibroblasts; actives raise or lower the signal. In a few lines: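 Cell-surface ICAM-1 was measured by ELISA 24 h after dosing primary human skin keratinocytes co-cultured with fibroblasts. Parallel SRB staining tracked overt cytotoxicity. Gain or loss of signal was fitted relative to DMSO.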

Read-out in experiment [9]: Interferon-gamma inducible Protein 10 (IP10), CXCL10 (gene 3627)
Description: BSK_KF3CT_IP10: BioMAP Diversity Plus: KF3CT Assay for Interferon-gamma inducible Protein 10 (IP10) Biomarker Activity (AID 2283068). As to conditions: primary human keratinocytes with fibroblasts; actives raise or lower the signal. In a few lines:
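ELISA read-out of IP-10 after 24 h chemical dosing of human skin primary co-culture (keratinocytes, foreskin fibroblasts). Gain or loss of signal relative to DMSO, bidirectional curve fit.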

The nature of experiment [10]: BSK_KF3CT_SRB: Viability Assessment in the BioMAP Diversity Plus: KF3CT Assay (AID 2283069).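 Further: total protein by sulforhodamine B staining as a cytotoxicity measure; read 24 h after compound addition.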 As to conditions: primary human keratinocytes with fibroblasts. The gist of the method: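 Human keratinocyte and foreskin fibroblast co-culture exposed to chemical for 24 h. Total protein measured in parallel cultures by 0.1% sulforhodamine B staining after 10% TCA fixation, read at 560 nm; bidirectional fit relative to DMSO.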

As to `CCc1cnc(C2=NC(C)(C(C)C)C(=O)N2)c(C(=O)O)c1` (stereo not given), the result in [1], in experiment [2], in [3], in [4], in experiment [5] and in experiment [6] was inactive. Further, the outcome in experiment [7], in [8], in [9] and in experiment [10] was inactive.
The AC50 is the concentration giving half of the maximal activity seen. Regarding `CC[C@H](C)[C@H]1O[C@]2(C=C[C@@H]1C)C[C@@H]1C[C@@H](C/C=C(\C)[C@@H](O[C@H]3C[C@H](OC)[C@@H](O[C@H]4C[C@H](OC)[C@@H](NC)[C@H](C)O4)[C@H](C)O3)[C@@H](C)/C=C/C=C3\CO[C@@H]4[C@H](O)C(C)=C[C@@H](C(=O)O1)[C@]34O)O2`, the AC50 in experiment [1] is 2.85 µM (active); in experiment [2], 3.85 µM (active); in experiment [3], 4.4 µM (active); in experiment [4], 5.27 µM (active); in experiment [5] it was 6.78 µM (active); in [6], 4.8 µM (active). Moreover, the AC50 in experiment [7] was 2.08 µM (active); in experiment [8], 9.03 µM (active); in experiment [9], 8.17 µM (active); in experiment [10] it was 6.31 µM (active).
For `COc1cccc(C(=O)NN(C(=O)c2cc(C)cc(C)c2)C(C)(C)C)c1C`, the outcome in experiment [1], in experiment [2], in experiment [3], in experiment [4], in [5] and in [6] was inactive. For the same molecule, the outcome in experiment [7], in experiment [8], in experiment [9] and in experiment [10] was inactive.
Consider `CSC1=N[C@@](C)(c2ccccc2)C(=O)N1Nc1ccccc1`, for which the result in experiment [1], in [2], in [3], in [4], in [5] and in experiment [6] was inactive. For the same molecule, the outcome in [7], in [8], in experiment [9] and in experiment [10] was inactive.
As to `C#CC(C)(C)NC(=O)c1cc(Cl)cc(Cl)c1`, the outcome in experiment [1], in [2], in experiment [3], in [4], in experiment [5] and in experiment [6] was inactive. Further, the outcome in experiment [7], in experiment [8], in experiment [9] and in [10] was inactive.
With `CC(C1CC1)C(O)(Cn1cncn1)c1ccc(Cl)cc1` (stereo not given), the result in [1], in experiment [2], in [3], in experiment [4], in [5] and in experiment [6] was inactive. The result in [7], in [8], in experiment [9] and in experiment [10] was inactive.
On to `CC(C)N(C(=O)SCC(Cl)=C(Cl)Cl)C(C)C`, for which the AC50 was 32 µM (active) in experiment [1]; 33.8 µM (active) in experiment [2]; 34.4 µM (active) in [3]; 33.8 µM (active) in experiment [4]; 31.4 µM (active) in experiment [5]; 34.8 µM (active) in experiment [6]. In addition, the concentration at half-maximal activity (AC50) is 34.4 µM (active) in experiment [7], 29.8 µM (active) in [8], 36.3 µM (active) in experiment [9] and 32.5 µM (active) in experiment [10].
Take `CCc1cccc(CC)c1N(COC)C(=O)CCl`: the AC50 was 18.9 µM (active) in experiment [1], 24 µM (active) in experiment [2], 10.1 µM (active) in experiment [4] and 8.35 µM (active) in [6]. In addition, the result in [3], in experiment [5], in [7], in [8], in experiment [9] and in [10] was inactive.
With `CCCCOC(=O)[C@@H](C)Oc1ccc(Oc2ccc(C#N)cc2F)cc1`, the outcome in [1], in [2], in [3], in experiment [4], in experiment [5] and in experiment [6] was inactive. In addition, the result in experiment [7], in [8], in [9] and in [10] was inactive.
Regarding `CC1(C(=O)Nc2ccc(O)c(Cl)c2Cl)CCCCC1`, the result in experiment [1], in experiment [2], in [3], in experiment [4], in experiment [5] and in experiment [6] was inactive. The result in [7], in experiment [8], in experiment [9] and in [10] was inactive.
Consider `Nc1c(Cl)cc([N+](=O)[O-])cc1Cl`, for which the outcome in [1], in experiment [2], in experiment [3], in experiment [4], in experiment [6] and in experiment [7] was inactive. Moreover, the result in experiment [8], in [9] and in [10] was inactive. In addition, in experiment [5], the half-maximal activity concentration (AC50) was 4.71 µM (active).
For the molecule `Cc1nn(-c2cc(NS(C)(=O)=O)c(Cl)cc2Cl)c(=O)n1C(F)F`, the outcome in [1], in experiment [2], in experiment [3], in experiment [4], in experiment [5] and in experiment [6] was inactive. Further, the outcome in experiment [7], in [8], in experiment [9] and in [10] was inactive.
As for `CON=C(C(=O)OC)c1ccccc1CON=C(C)c1cccc(C(F)(F)F)c1`, the outcome in experiment [1], in [4], in experiment [6], in experiment [8] and in experiment [10] was inactive. The AC50 in experiment [2] is 4.21 µM (active); in [3], 5.26 µM (active); in experiment [5], 2.74 µM (active); in [7] it was 4 µM (active); in [9] it was 18 µM (active).
For the molecule `CNC(=O)ON=C(C)SC`, the outcome in experiment [1], in [2], in experiment [3], in [4], in [5] and in experiment [6] was inactive. The outcome in experiment [7], in experiment [8], in experiment [9] and in [10] was inactive.
For the molecule `CN1COCN(Cc2cnc(Cl)s2)C1=N[N+](=O)[O-]`, the outcome in experiment [1], in [2], in experiment [3], in [4], in [5] and in experiment [6] was inactive. Also, the outcome in experiment [7], in [8], in [9] and in experiment [10] was inactive.
As for `CC(C)=CC1C(C(=O)OCN2C(=O)C3=C(CCCC3)C2=O)C1(C)C` (stereo not given), the half-maximal activity concentration (AC50) in experiment [1] was 27.6 µM (active); in experiment [2], 30.7 µM (active); in experiment [4] it was 33.5 µM (active); in experiment [6] it was 25.8 µM (active); in [7] it was 30.7 µM (active). The outcome in experiment [3], in experiment [5], in experiment [8], in experiment [9] and in experiment [10] was inactive.
For `CCCSP(=O)(OCC)SCCC`, the outcome in experiment [1], in experiment [2], in experiment [3], in experiment [4], in experiment [5] and in experiment [6] was inactive. Moreover, the outcome in [7], in experiment [8], in [9] and in experiment [10] was inactive.
As for `CCC(CC)Nc1c([N+](=O)[O-])cc(C)c(C)c1[N+](=O)[O-]`, the AC50 in [1] was 13.5 µM (active); in [4], 11.8 µM (active); in experiment [5] it was 6.93 µM (active); in [6], 11.9 µM (active); in experiment [9], 13.8 µM (active). Further, the result in [2], in [3], in experiment [7], in experiment [8] and in [10] was inactive.
